Pf growth 96h: P. falciparum growth inhibition at 96 hours. 320,000 tested, 6.9% active. Potency, µM (titrated, usually from 28.7 µM), hits mostly inhibitors. P. falciparum luciferase reporter growth, 96 h
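Delayed-death screen, second-generation endpoint: infected erythrocytes, 2% hematocrit, 0.05% parasitemia final; 96 hours at 37 C, 5% CO2; luciferase detection reagent; luminescence decrease equals reduced growth.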
AMA1-RON2 inh: inhibitors of Plasmodium falciparum AMA1-RON2 interaction. 360,000 tested, 0.2% active. AlphaScreen AMA1-biotinylated RON2 peptide binding. AID 720542. Potency, µM (series often up to 58.2 µM), hits mostly inhibitors; also: nearly all actives have a fitted effect of over 45% in size
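AMA1 (3D7) with his tag at 25 nM final met compounds first, then biotinylated RON2 peptide at 25 nM; detection used donor plus acceptor beads, 10 µg/mL apiece, read by AlphaScreen after 30 min at room temperature.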
HCV inh: HCV inhibition. Huh7.5.1 HCVcc-Cre infection, luciferase reporter, 44 h. Potency, µM (highest dose often 41.8 µM), usual class: inhibitors. 340,000 tested, 3.4% active
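Luciferase read-out (15 sec integration) after a 15 min room-temperature substrate step quantifies HCVcc-Cre infection. Cells, 1,000 per well, had compound added 4 h post-plating, then virus at ~0.5 moi, and were cultured 44 h.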
Pf growth 48h: P. falciparum growth inhibition at 48 hours (one generation). P. falciparum luciferase growth in erythrocytes, 48 h. Potency, µM (titrated, usually from 28.7 µM), most hits filed as inhibitors. AID 504832. 310,000 tested, 5.9% active
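Here the parasites carry a stable luciferase gene and grow inside erythrocytes in Albumax-based RPMI medium with compound for one erythrocytic cycle. Activity is scored as loss of luminescent signal.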
AmpC inh no detg: AmpC beta-lactamase inhibition without detergent | Potency, µM (series often up to 57.1 µM), usual class: inhibitors | 330,000 tested, 0.52% active | P00811 | AmpC nitrocefin hydrolysis, absorbance 480 nm, 0.0001% Triton; also: nearly all actives have a fitted effect of over 20% in size
Target sequence (P00811 whole entry, looked up): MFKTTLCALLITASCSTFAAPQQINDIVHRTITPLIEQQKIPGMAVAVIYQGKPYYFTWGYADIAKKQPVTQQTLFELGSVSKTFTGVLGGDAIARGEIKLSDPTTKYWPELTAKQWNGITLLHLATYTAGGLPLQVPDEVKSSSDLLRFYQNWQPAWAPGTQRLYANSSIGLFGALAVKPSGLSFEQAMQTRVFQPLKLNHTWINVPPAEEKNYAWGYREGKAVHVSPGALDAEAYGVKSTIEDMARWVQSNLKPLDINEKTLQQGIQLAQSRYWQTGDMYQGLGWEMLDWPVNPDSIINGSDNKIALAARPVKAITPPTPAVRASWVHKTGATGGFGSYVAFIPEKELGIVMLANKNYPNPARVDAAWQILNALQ
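20 mM phosphate pH 7.0 + 0.01% (detergent screen) or 0.0001% Triton X-100; 5.3 nM AmpC reagent; cpd preinc 15 min RT; nitrocefin (800 uM stock) to start; A480 q20 s × 4 min; Activity was normalised to no-enzyme and no-compound control wells.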
AmpC detergent: inhibitors of E. coli AmpC beta-lactamase with detergent; 370,000 tested, 0.041% active; Potency, µM (highest dose often 114 µM), most hits filed as inhibitors; AmpC hydrolysis of nitrocefin, absorbance 480 nm, 0.01% Triton; also: nearly all actives have a fitted effect of over 25% in size
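AmpC (5.3 nM in the dispensed reagent) in 20 mM phosphate pH 7.0 with 0.01% (detergent screen) or 0.0001% Triton X-100 was preincubated with compounds for 15 min at room temperature. Nitrocefin was then added from an 800 uM solution, and hydrolysis was followed at 480 nm.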
Numbers stand for hits; . = inactive; ? = inconclusive; / = not tested or not shown; [ ] = another dose, or the depositor's remark. An excerpt weighted towards active compounds, which were near 11% of everything screened. Calls follow the shape of the dose curve; as a rule, active = well fitted curve in the direction sought with a large enough effect; inconclusive = small, poorly fitted or top-dose-only effect, or another doubt; inactive = no such curve, though single readings can be large; an effect the other way counts as inactive or inconclusive.

SMILES	Pf growth 96h	AMA1-RON2 inh	HCV inh	Pf growth 48h	AmpC inh no detg	AmpC detergent
CC(C)CCNC(=O)c1nn(Cc2ccccc2)c(=O)c2ccccc12	?	.	.	?	.	.
COc1ccc(Nc2ncnc3onc(C)c23)c(OC)c1	/	/	/	/	/	.
COc1ccc(C(=O)N=c2sc3cc(Cl)ccc3n2C)cc1	/	/	/	/	/	.
CCC(NC(=O)Nc1nnc(C(F)(F)F)s1)(C(F)(F)F)C(F)(F)F	.	.	4.5µM	1.7µM	.	.
COc1ccc(/C=N/Nc2snc(SC)c2C#N)cc1OC	.	.	?	4.1µM	.	.
O=C(O)CCCCCNc1nc(-c2ccccc2)nc2ccccc12	.	.	.	.	.	.
CC(=O)c1ccc(OCC(=O)c2cc(C)n(-c3ccc4c(c3)OCO4)c2C)cc1	.	.	13µM	.	.	.
CN(C)c1ccc(-n2cccc2)cc1	.	20µM	.	.	.	.
CNC(=S)N1CCN(c2nc(-c3cccc(OC)c3)cs2)CC1	11.7µM	.	?	.	.	.
COc1ccc(C)cc1S(=O)(=O)N(C)CC(N)=O	10µM	.	.	.	.	.
Cc1cccc(C)c1NC1=NC(C)(C)N=C(N)N1	.	.	.	.	.	?
CCOc1ccccc1NC(=O)CSc1nnc2[nH]c(=O)cc(C)n12	/	/	/	/	/	.
CN1C(=O)C(O)N=C(c2ccccc2)c2ccccc21 (configuration not stated)	.	.	.	.	.	.
O=C(NCc1cccs1)c1cccc(N2CCCC2=O)c1	.	.	.	.	.	.
C=CCn1c(SCC(=O)NC2CCCC2)nc2scc(-c3ccco3)c2c1=O	.	?	?	?	35.5µM	?
CCCN1CCC(=O)N([C@H](CSc2ccc(OC)cc2)Cc2ccccc2)CC1	2.94µM	.	.	10.4µM	.	.
CCCCOc1ccc(C(=O)C(CN2CCOCC2)c2ccccc2)cc1 (configuration not stated)	?	.	?	?	.	.
Cn1ncc2c(Nc3cccc(F)c3)ncnc21	/	/	/	/	/	.
COc1cc(CCN2C(=O)c3cccc4cccc(c34)C2=O)c(S(=O)(=O)NCCO)cc1OC	?	.[2.32 µM]	.	?	.	.
C=CCOc1c(CNc2ncn[nH]2)cccc1OCC	9.28µM	.	.	.	.	.
O=C(N/N=C/c1cc(Br)cc(Cl)c1O)c1ccc2c(c1)OCO2	/	.	13µM	/	/	/
O=C(NCc1ccccc1)C12CN(Cc3ccccc3)CC1C(c1ccc([N+](=O)[O-])cc1)=NO2 (configuration not stated)	?	.	.	12µM	.	.
COC(=O)c1ccc(C(=O)OC)c(NC(=O)CN2CCN(c3ccccc3)CC2)c1	.	.	.	.	.	.
CCOC(=O)Cn1c(=N)n(Cc2ccc(C(C)(C)C)cc2)c2ccccc21	/	/	/	/	/	.
COc1ccc(CCNC(=O)C(=O)NCC2CCCN2S(=O)(=O)c2ccccc2)cc1 (configuration not stated)	11.7µM	.	?	.	.	.
SMILES	Pf growth 96h	AMA1-RON2 inh	HCV inh	Pf growth 48h	AmpC inh no detg	AmpC detergent
COc1cc2c(cc1NC(=O)CCCCCN1C(=O)CCC1=O)oc1ccccc12	/	.	3.5µM	?	.	.
C=C(C)c1cccc(C(C)(C)NC(=O)NCc2ccc(OC)c(OC)c2)c1	.	.	11µM	.	.	.
Cc1ccc(C)c(OCCn2c(=O)c3c(ncn3C3CCCC3)n(Cc3ccccc3)c2=O)c1	2.6µM	.	?	12µM	.	?
COC(=O)c1c(NC(=O)COc2ncnc3ccccc23)sc(C)c1C	?	.	?	.	.	.
Cc1cc[n+](CC(=O)Nc2ccccc2)cc1	?	.	.	?	.	.
CC(CC(C)C(=O)N1CCOCCN(C(=O)C(C)CC(C)C(=O)O)CCOCC1)C(=O)O (configuration not stated)	/	.	.	.	.	.
CCOC(=O)c1cccc(NC(=O)c2ccc3c(c2)nnn3C2CCCC2)c1	/	/	/	/	/	.
NS(=O)(=O)c1cccc(NS(=O)(=O)c2ccc(/C=C/C(=O)OCC(=O)c3ccccc3)cc2)c1	?	.	.	.	3.5µM	.
CCOC(=O)C(C)Sc1nc2c(c(-c3cccs3)c1C#N)CCC2 (configuration not stated)	10.4µM	.	?	?	.	.
COc1ccc([C@@H]2[C@@H]3C(=O)N(C(C)(C)C)C(=O)[C@@H]3[C@]3(Cc4ccc(Cl)cc4)C(=O)N(c4cccc(C)c4)C(=O)N23)cc1	8.3µM	.	.	?	.	.
CCOc1ccccc1NC(=O)CSc1ccc2nc(-c3ccccc3)cn2n1	/	/	/	/	/	.
CCOC(=O)c1csc(NC(=O)c2cc(=O)c3ccccc3o2)n1	0.074µM	.	.	.	.	.
Cc1cc(N2CCC(N(C)C3CCCC3)CC2)nc2cc(O)ccc12	.	.	?	1.9µM	?	.
COc1ccc(F)cc1S(=O)(=O)NCCc1csc2nc(-c3cccc(C)c3)nn12	/	/	/	/	/	.
Cc1ccc(C)c(NC(=O)c2cc(=O)c3ccccc3o2)c1	13µM	.	.	.	.	.
O=c1[nH]c(=O)n(CCC2=CCCCC2)c(O)c1/C=N/Nc1cccc2ccccc12	?	.	.	?	28.2µM	.
Cc1cc2c(NC(=O)Nc3ccccc3)cccc2nn1	13µM	.	?	?	.	.
Cc1ccc(NC2CCCN(C(=O)C3CCCC3)C2)cc1C (configuration not stated)	13µM	.	.	.	.	.
O=C(/C=C/c1ccccc1)c1ccc2c(c1)OCCCCO2	.	.	.	.	.	.
O=C1c2ccccc2C(Nc2ccc(F)c(Cl)c2)N1c1ccccn1 (configuration not stated)	4.7µM	.	.	/	.	.
